Data on 40 compounds can be found in PubChem BioAssay (Tox21).

Inconclusive results are not listed. A call without a number means that no potency is given here. The source made the active and inactive calls. Calls come from the whole dose curve; as a rule, active = well fitted cell-killing curve with a large enough effect in the repeat runs; inconclusive = weak or mixed curves; inactive = flat fitted curve, though single readings scatter.
Potency is the fitted concentration of half-maximal effect.

The assay can be described thus: qHTS RealTime-Glo MT Cell Viability Assay in HepG2 cells - 32 hour (AID 1224877). Note: nearly all actives have a fitted effect of over 55% in size. The settings on record: RealTime-Glo luminescence; series mostly up to 76.8 µM. The source says: U.S. Tox21 Program National Center for Advancing Translational Sciences [NCATS] NIH Chemical Genomics Center [NCGC] U.S. Environmental Protection Agency [EPA] National Institutes of Environmental Health Sciences [NIEHS] National Toxicology Program [NTP] U.S. Food and Drug Administration [FDA] Tox21 Assay Overview: Measure of cell viability is critical in the cell-base assay. Analysis of cell viability is necessary for the characterization of cell responses to cytotoxic drugs and environmental stress. A RealTime-Glo MT Cell Viability Assay to monitor cell viability in real time of continues cell culture during 40 hours of compound treatment was used to screen Tox21 10K library compounds in HepG2 cells. The RealTime-Glo MT Cell Viability Assay is a nonlytic, homogeneous, bioluminescent method to measure cell viability in real time using a simple, plate-based method. The assay involves adding NanoLuc luciferase and a cell-permeant prosubstrate to cells in culture. Viable cells reduce the proprietary prosubstrate to generate a substrate for NanoLuc luciferase. This substrate diffuses from cells into the surrounding culture medium, where it is rapidly used by the NanoLuc Enzyme to produce a luminescent signal. The signal correlates with the number of viable cells, making the assay well suited for cytotoxicity studies.
Tox21 Assay Protocol Summary: The mixture of HepG2 cell suspension and reagents were dispensed at 600cells/6 ul/well in 1536-well tissue culture treated black solid bottom plates using a Multidrop dispenser. After the assay plates were incubated at a 37 C/5% CO2 incubator for 5 hours, 23 nL of compounds dissolved in DMSO, positive and negative controls was transferred to the assay plate by a pintool work station. The plates were incubated at 37 C for 40 hours. The luminescence intensity were measured at 0h, 8h, 16h, 24h, 32h and 40h time points using ViewLux plate reader during compound treatment.
Regarding `C/C=C/C=C/C=O`, the Potency entry was “inactive”. Turning to `COC(=O)CS`, the Potency entry is “inactive”. Consider `COC(=O)CCS`, for which the Potency entry was “inactive”. Regarding `CCCCOc1ccc(OCCCN2CCOCC2)cc1`, the Potency entry was “inactive”. In the case of `CC(=O)c1ccc([N+](=O)[O-])cc1` it was “inactive”.

Take `CCCCCCC(C)(C)C(=O)O`: the Potency result was “inactive”. In the case of `CC(=O)OCCN(CCOC(C)=O)c1ccc(N=Nc2ccc([N+](=O)[O-])cc2C#N)cc1` it was “inactive”. On to `N#CCc1ccc(Cl)cc1Cl`, for which the Potency entry is “inactive”. In the case of `Oc1ccc(Cl)c2cccnc12` it was “inactive”; in that of `CCCCCCNC(=O)n1cc(F)c(=O)[nH]c1=O`, “inactive”; in that of `CCC=CC#N`, “inactive”. As to `Clc1cc(Cl)nc(Cl)n1`, the Potency entry is “inactive”. `OCCOCC#CCOCCO`: the Potency entry is “inactive”. As for `CC(C)=CC(=O)C=C(C)C`, the Potency entry is “inactive”. With `O=C=Nc1cccc(C(F)(F)F)c1`, the Potency entry was “inactive”. Consider `C/C=C(/C(=C/C)c1ccc(O)cc1)c1ccc(O)cc1`, for which the Potency result is “inactive”. In the case of `CC(=O)OCC[N+](C)(C)C` it was “inactive”; in that of `CC(C)Nc1cccnc1N1CCN(C(=O)c2cc3cc(NS(C)(=O)=O)ccc3[nH]2)CC1`, “inactive”. In the case of `CCOC(=O)c1ccc(C#Cc2ccc3c(c2)C(C)(C)CCS3)nc1` it was “inactive”; in that of `CC1CC(OC(=O)C(O)c2ccccc2)CC(C)(C)N1C` (stereo not given), “inactive”; in that of `CC(=O)NC1(c2cccc(F)c2)CCN(CC[C@@]2(c3ccc(Cl)c(Cl)c3)CN(c3ccccc3)C(=O)CO2)CC1`, 43.8 µM (active). For `CC1(C)S[C@@H]2[C@H](NC(=O)C(c3ccccc3)S(=O)(=O)O)C(=O)N2[C@H]1C(=O)O` (stereo not given in full), the Potency result was “inactive”. Turning to `Cc1cc2c(OCC(CNC(C)(C)C)OC(=O)c3ccccc3)cccc2[nH]1` (stereo not given), the Potency entry is “inactive”.

On to `CCOC(=O)OC(C)OC(=O)[C@@H]1N2C(=O)[C@@H](NC(=O)[C@H](N)c3ccccc3)[C@H]2SC1(C)C` (stereo not given in full), for which the Potency result was “inactive”.

Consider `CC(C)(O)c1ccc(CNC(=O)c2cccnc2Oc2ccc3nonc3c2)cc1`, for which the Potency entry was “inactive”. For the compound `CCCCCCCC/C=C\CCCCCCCCCCCC(=O)O`, the Potency entry is “inactive”. `CCc1ccccc1`: the Potency result is “inactive”. Regarding `FC(F)(F)c1ccccc1Cl`, the Potency result is “inactive”. On to `COc1ccc(OC(=O)N(CC(=O)O)Cc2ccc(OCCc3nc(-c4ccccc4)oc3C)cc2)cc1`, for which the Potency entry was “inactive”. On to `O=C1CCCCCCCCCCOCCCCO1`, for which the Potency entry is “inactive”.

Take `CCC1(CO)COCOC1`: the Potency result is “inactive”. As to `Cc1cc(O)c(C)c(C)c1O`, the Potency entry is “inactive”. Regarding `NC(=O)c1ccncc1`, the Potency entry was “inactive”.

In the case of `O=C(O)c1cccc(-c2noc(-c3ccccc3F)n2)c1`, the Potency entry was “inactive”. In the case of `O=C=Nc1ccc(Cl)c(Cl)c1` it was “inactive”.

Regarding `C[C@H]1C[C@H](O)c2ccsc2S1(=O)=O`, the Potency result is “inactive”. `Cc1cc(C)c(N)cc1C`: the Potency entry was “inactive”. In the case of `Cc1ccc(CO)cc1` it was “inactive”; in that of `c1ccc2sc(SN(C3CCCCC3)C3CCCCC3)nc2c1`, “inactive”. As for `O=[N+]([O-])c1ccc(Nc2ccc(Nc3ccccc3)c(S(=O)(=O)O)c2)c([N+](=O)[O-])c1`, the Potency result is “inactive”.
